Compound activity deposited in PubChem by National Center for Advancing Translational Sciences (NCATS).
Most compounds without a hit are left out; they make up all but 3.3% or so of the library.
DRD3 antagonist: antagonists of human D3 dopamine receptor | max response, negative = inhibition, % | D3R cells, DiscoveRx beta-arrestin luminescence, antagonist mode; stronger effect = lower value | P35462 | 2.5% of 360,000 active | AID 652054; in the data active = max response below about -50%; inconclusive = no clear call, values can overlap the other calls
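Cells expressing the human receptor were seeded at 1500 cells/well, incubated overnight at 37 degrees C in 5% CO2, then exposed to library compounds with dopamine controls for 90 minutes at 37 degrees C before luminescent detection.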
DRD3 agonist: D3 dopamine receptor (human) agonism. AID 652048. max activation, %. D3R DiscoveRx beta-arrestin cells, luminescence, 90 min. 0.58% of 410,000 active; in the data active = max activation above about 30%
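Agonist-mode cell screen: cells plated at 1500/well and incubated overnight at 37 °C, then exposed to library compounds for 90 min at 37 °C. Detection reagent was added for 30–60 min at room temperature, and luminescence was read.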
PI5P4Ka inh: inhibitors of human PI5P4K alpha; PI5P4Kalpha enzyme, ADP-Glo luminescence, 60 min; stronger effect = lower value; max response, %; 1.2% of 330,000 active; AID 652105; active = max response of -50% or lower; inconclusive = between -30% and -50%; inactive = -30% or higher; also: value at the top dose of about 77 µM
Target sequence (P48426 whole entry, looked up): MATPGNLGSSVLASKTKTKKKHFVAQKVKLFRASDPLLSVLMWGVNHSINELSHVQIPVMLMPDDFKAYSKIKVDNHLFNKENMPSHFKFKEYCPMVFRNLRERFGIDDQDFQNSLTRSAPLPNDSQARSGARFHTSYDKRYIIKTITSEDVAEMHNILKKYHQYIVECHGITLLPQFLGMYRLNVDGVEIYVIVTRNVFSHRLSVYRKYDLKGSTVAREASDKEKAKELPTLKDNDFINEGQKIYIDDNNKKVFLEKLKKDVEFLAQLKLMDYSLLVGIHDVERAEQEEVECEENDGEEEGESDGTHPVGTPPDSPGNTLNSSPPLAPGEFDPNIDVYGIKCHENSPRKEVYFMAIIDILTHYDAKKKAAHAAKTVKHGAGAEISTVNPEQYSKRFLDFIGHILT
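Enzyme plus substrate dispensed, test compounds pinned in, then ATP (5 microM final) added. After 60 min at RT, ADP-Glo reagent 1 for 45 min and reagent 2 for 30 min preceded luminescence imaging.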
PI4K2A inh: inhibitors of human PI4K2A | Q9BTU6 | purified PI4K2A, ADP-Glo luminescence, 1 h; stronger effect = lower value | activity change, negative = inhibition, % at 76.9 µM | 0.13% of 420,000 active | AID 1346378; in the data active = activity change below about -50%; inconclusive = mostly about -30% to -49%
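Compounds are screened against recombinant PI4K2A using PI as substrate and ATP, the latter dispensed at 300 microM. Reactions run one hour at ambient temperature before ADP-Glo detection; full inhibition defined by wells lacking enzyme.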
LDHA block: inhibitors of human lactate dehydrogenase A; P00338; activity change, % (values are at about 110 or 230 µM); 0.15% of 480,000 active; purified LDHA, NADH/diaphorase-resazurin fluorescence; stronger effect = lower value; in the data active = activity change below about -30%; inconclusive = mostly about -25% to -30%
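Remaining NADH was detected by diaphorase (0.133 mg/mL) converting 37 µM resazurin to fluorescent resorufin, read at 0 and 20 minutes. The preceding 5-minute room-temperature reaction used 2 nM LDHA, 0.2 mM sodium pyruvate and 0.06 mM NADH at pH 7.4.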
Hits are given with their value; 0 = inactive; ? = inconclusive; - = no result given.

SMILES	DRD3 antagonist	DRD3 agonist	PI5P4Ka inh	PI4K2A inh	LDHA block
CC(=NCCCO)c1c(O)n(Cc2ccccc2)c(=O)[nH]c1=O	0	0	0	0	0
CCN1CCN(C(=O)COc2ccc3c(=O)c(-c4ccc(OC)cc4)c(C)oc3c2)CC1	-	-	-	-	0
CN1C(=O)/C(=C/c2ccc(N3CCCCCC3)o2)C(=O)NC1=S	-56	0	0	0	0
CCN(CC)c1ccc(C=C2C(=O)NC(=S)NC2=O)cc1	0	0	-62	0	0
CO[C@H]1[C@@H](O)C[C@H](O[C@H]2[C@@H](O)C[C@H](O[C@H]3[C@@H](O)C[C@H](O[C@H]4CC[C@@]5(C)[C@H](CC[C@@H]6[C@@H]5C[C@@H](O)[C@]5(C)[C@@H](C7=CC(=O)OC7)CC[C@]65O)C4)O[C@@H]3C)O[C@@H]2C)O[C@@H]1C	-	0	-	-	-
COc1ccccc1NC(=O)c1cn(Cc2ccccc2)c2ccccc12	-	-	-	-	0
O=c1c2ccccc2[se]n1-c1ccccc1	0	0	-91	0	-108
Fc1ccc2c(c1)nnn2C1CCN(Cc2nnnn2CCc2ccccc2)CC1	-74.7	0	0	0	0
N#Cc1c(Br)n(C2OC(CO)C(O)C2O)c2ncnc(N)c12 (configuration not stated)	0	38.1	0	?	0
CN1CC(C(=O)c2ccc([N+](=O)[O-])cc2)C(c2ccc(Cl)cc2)C1 (configuration not stated)	-59	0	0	0	0
COc1ccc(CN2CCN(Cc3ccccc3F)CC2)cc1	-73.1	0	0	0	0
COC(=O)C1=C(c2cccc(OCc3ccccc3)c2)C[C@@H]2CC[C@H]1N2C(=O)NCc1ccccc1OC	-51.6	0	0	0	0
c1ccc(CCNC2CC2)cc1	-	-	-	-	0
CC(C)(C)n1nnnc1C(c1ccccc1)N1CCC2(CC1)C(=O)NCN2c1ccccc1 (configuration not stated)	-67.4	0	0	0	0
[Hg+][c]1ccccc1	-	-	-	-	-61.9
Fc1ccc(CCNCc2ccco2)cc1	-	-	-	-	0
NC(=O)c1ccc(OCC(O)CN2CC=C(c3ccc(F)cc3)CC2)cc1 (configuration not stated)	-	-	-	0	-
CCC(C)N1C(=O)/C(=C\c2cc3c4c(c2)CCCN4CCC3)C(=O)NC1=S (configuration not stated)	0	0	?	0	0
Cc1ccc(CNCCc2c[nH]c3ccccc23)c(C)c1	-	-	-	-	0
CC(C)C[C@H]1C(=O)N2CCC[C@H]2[C@]2(O)O[C@](NC(=O)[C@@H]3C=C4c5cccc6[nH]cc(c56)C[C@H]4N(C)C3)(C(C)C)C(=O)N12	-75.8	0	?	0	0
N#Cc1c(Cl)nc(NCCNc2ccccn2)c(Cl)c1Cl	-	-	-	-	0
CCC(C)N1C(=O)/C(=C\c2cnc(N(C)C)nc2)C(=O)NC1=S (configuration not stated)	0	0	-57	0	0
CC(C)CCNC(=O)CN1C(=O)CN=C(c2ccccc2)c2ccccc21	0	0	0	0	0
CCC(c1nnnn1-c1ccc2c(c1)OCCO2)N1CCC2(CC1)C(=O)NCN2c1ccccc1 (configuration not stated)	-50.7	0	0	0	0
CN(C(=O)CN1CC=C(c2ccccc2)CC1)C1CCS(=O)(=O)C1 (configuration not stated)	-	-	-	-	0
SMILES	DRD3 antagonist	DRD3 agonist	PI5P4Ka inh	PI4K2A inh	LDHA block
O=c1c2ccccc2nc(-c2ccccc2)n1-c1ccccc1	0	0	0	0	0
N#CC1c2ccccc2C=CN1C(=O)c1ccc(N(CCCl)CCCl)cc1 (configuration not stated)	-81.3	0	0	0	0
C/C(=N\NC(=O)c1ccccc1O)c1c(O)n(Cc2ccccc2)c(=O)[nH]c1=O	0	0	-71	0	0
O=C(N/N=C/c1c(O)n(Cc2ccccc2)c(=O)[nH]c1=O)c1ccncc1	0	0	-55.7	0	0
CC12CN(CC#N)CC(C)(CN(CC#N)C1)C2=O	-	-	-	-	0
COC(CN)c1ccccc1 (configuration not stated)	-	-	-	-	0
CCOc1cc(C=C2C(=O)NC(=O)NC2=O)ccc1OS(=O)(=O)c1ccccc1	0	0	-62.8	?	0
CCCCCc1cc(O)c2c(c1)OC(C)(C)[C@@H]1CCC(C)=C[C@@H]21	-	0	-	-	-
Fc1ccc(Cn2nnnc2CN2CCC(n3nnc4cc(C(F)(F)F)ccc43)CC2)cc1	0	0	0	0	0
CN(C)c1ccc(C=C2C(=O)NC(=O)NC2=O)cc1	0	0	?	0	0
COc1cc(C=C2C(=O)NC(=O)NC2=O)ccc1OS(=O)(=O)c1ccccc1[N+](=O)[O-]	0	0	-67.2	0	0
O=C(C1CCC(=O)N1C1CCCC1)N1CCC2(CC1)OCCO2 (configuration not stated)	0	0	-	0	0
Cc1ccc(CN2CCCN(Cc3ccc(Cl)cc3)S2(=O)=O)cc1	0	77.1	0	0	0
C=CCN1C(=O)NC(=O)/C(=C/c2ccc(OC)c(COc3ccc(NC(C)=O)cc3)c2)C1=O	0	0	-66.1	?	0
Cc1ccc(OCC(=O)N2CCN(Cc3cccnc3)CC2)cc1	0	0	0	0	-31.7
CC[C@@H](CO)NC(=O)[C@@H]1C=C2c3cccc4[nH]cc(c34)C[C@H]2N(C)C1	0	33.0	0	0	0
N#Cc1cn(C2OC(CO)C(O)C2O)c2ncnc(N)c12 (configuration not stated)	0	0	0	-51.2	0
CCOC(C(=O)OCC(O)CN(CC)CC)(c1ccccc1)c1ccccc1 (configuration not stated)	-59.7	0	0	0	0
COc1cc2c(cc1OC)C1[C@H]3C(=CC[C@H]1OC2O)CCN3C (some centres not stated)	-54.0	0	0	0	0
CN(C)c1ccc(C=C2C(=O)NC(=S)NC2=O)cc1	0	0	-72	0	0
N#Cc1c(-c2cc(F)cc(-c3no[n+]([O-])c3C#N)c2)no[n+]1[O-]	-	-	-	-	0
CCN(C(=O)CN1CC=C(c2ccccc2)CC1)C1CCS(=O)(=O)C1 (configuration not stated)	-	-	-	-	0
COc1ccc(CCN(C)Cc2ccc(F)cc2F)cc1OC	-77	0	-	0	?
CCC1c2cccn2-c2ccccc2CN1C(=O)Nc1cc(F)ccc1F (configuration not stated)	-	-	-	-	0
CC1Oc2cc3c(-c4c(O)cc(O)c5c(O)c6c(cc45)OC(C)C(C)C6=O)c(O)cc(O)c3c(O)c2C(=O)C1C (configuration not stated)	?	0	-108.8	0	0
Fc1ccc2c(c1)nnn2C1CCN(Cc2ccccc2)CC1	-77.8	0	0	0	0
O=C(NC[P+](=O)O)OCc1ccccc1	0	0	0	0	0
Clc1ccc2c(c1)C(OC1CN3CCC1CC3)c1ccccc1CS2 (configuration not stated)	0	0	0	0	0
